Rows were chosen to be rich in hits. Some 10% of all compounds tested hit in one or more screens of this group.
SARS PLpro yeast: blocks SARS-CoV papain-like protease in a yeast assay; 330,000 tested, 0.19% active; AID 485353; Potency, µM (doses to about 32.9 µM), hits mostly activators; S. cerevisiae expressing SARS-CoV PLpro, growth rescue; calls by dose curve; note: nearly all actives have a fitted effect of over 55% in size
Pf growth 48h: P. falciparum growth inhibition at 48 hours (one generation) | 310,000 tested, 5.9% active | Potency, µM (titrated, usually from 28.7 µM), usual class: inhibitors | AID 504832 | P. falciparum luciferase growth in erythrocytes, 48 h
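Luciferase-expressing parasites in RBCs, 2% Hct / 0.1% parasitemia final; RPMI 1640 + 0.5% Albumax; 37 C, 5% CO2, one generation; luminescence read-out, lower signal = inhibition.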
NS1 function inh: inhibitors of influenza NS1 protein function; Potency, µM (series often up to 46.1 µM); 270,000 tested, 0.4% active; AID 2326; calls by dose curve; note: actives are rising curves; nearly all actives have a fitted effect of over 50% in size
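Growth recovery, yeast-based: influenza A NS1 expressed in S. cerevisiae causes slow growth, and suppressors are detected by OD600. The parent strain without NS1 is used as positive control.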
Pf growth 96h: inhibits malaria parasite growth, 96 h | 320,000 tested, 6.9% active | P. falciparum luciferase reporter growth, 96 h | Potency, µM (titrated, usually from 28.7 µM), hits mostly inhibitors
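Parasite growth measured via integrated firefly luciferase reporter in P. falciparum. Infected erythrocytes at 2% hematocrit, 0.05% parasitemia final were treated 96 hours at 37 C under 5% CO2, and luminescence was read.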
Large screens that a line does not name were inactive. Unless noted, calls come from the whole dose curve; as a rule, active = well fitted inhibition curve with a large enough effect; inconclusive = small, poorly fitted or top-dose-only effect, or another doubt; inactive = no such curve, though single readings can be large or run the other way.

O=P(O)(O)c1ccccc1 (tested in a mixture with another compound)	none (no result: SARS PLpro yeast, Pf growth 48h, Pf growth 96h)
Cc1nc2ccccc2c(=O)n1/N=C/c1ccc([N+](=O)[O-])o1	Pf growth 48h 13µM, Pf growth 96h 5.9µM
Cc1ccc(-c2cc(C(=O)NCc3ccc4c(c3)OCO4)[nH]n2)c(O)c1C	NS1 function inh inconclusive, Pf growth 96h 12µM
O=c1c2ccccc2oc2nc(-c3ccco3)n(CCc3ccccc3)c(=O)c12	none
COCCN1CC(O)=C(c2nc3ccccc3c(=O)[nH]2)C1=N	Pf growth 48h inconclusive
CC1CCCN(C(=O)Cn2nnc(-c3ccc(S(C)(=O)=O)cc3)n2)C1 (stereo not drawn)	none
CCc1ccc(NC(=O)COc2ccc(/C=C(/C#N)c3nc4ccccc4[nH]3)cc2OC)cc1	Pf growth 48h 2.62µM, NS1 function inh inconclusive, Pf growth 96h inconclusive
Cc1ccc(Nc2c(-c3ccc(C)o3)nc3cnccn23)cc1	Pf growth 96h 0.74µM (no result: Pf growth 48h)
C=CCN(CC(=O)NCC1CCCO1)C(=O)CCC(=O)Nc1cc(C)on1 (stereo not drawn)	Pf growth 96h inconclusive
CCOC(=O)C1=C(C)NC(=S)NC1c1ccc(OCC(=O)N2CCCCCC2)cc1 (stereo not drawn)	Pf growth 48h inconclusive, Pf growth 96h inconclusive
CCCc1cc(C(=O)Nc2cc(OC)c(Cl)cc2OC)no1	none (no result: Pf growth 48h)
COc1ccc(CCNC(=O)C2CCCN(S(C)(=O)=O)C2)cc1 (stereo not drawn)	Pf growth 96h inconclusive
COc1ccccc1CN(Cc1cc2cc(C)ccc2[nH]c1=O)Cc1nnnn1Cc1ccco1	Pf growth 48h 12µM, Pf growth 96h 3.3µM
CN(CC(=O)Nc1ccc(Cl)c(S(=O)(=O)N2CCOCC2)c1)C(=O)c1ccc(C#N)cc1	Pf growth 96h inconclusive (no result: NS1 function inh)
CC1(C)CC(NC(=O)C(C)(C)Oc2ccc(Cl)cc2)CC(C)(C)N1	none
O=C(Cc1ccc(Cl)cc1)Nc1ccc(NC(=O)c2ccccc2)cc1	none
O=C(Cc1ccc(Cl)cc1)Nc1ccc(CN2CCCCC2)cc1	Pf growth 48h inconclusive, Pf growth 96h 11.7µM
CCN1CCc2c(sc(NC(=O)c3ccc(S(=O)(=O)N(C)c4ccccc4)cc3)c2C(=O)NC)C1	Pf growth 48h 2.08µM, Pf growth 96h 1.47µM
CCOc1ccc(C(=O)COC(=O)c2cccc(-n3cnnn3)c2)cc1	none
CCOC(=O)c1nnn(-c2nonc2N)c1-c1cccc2ccccc12	Pf growth 48h 3.3µM, Pf growth 96h 5.2µM
CC1CCc2nc3ccccc3c(C(=O)OCC(=O)N3CCc4ccccc43)c2C1 (stereo not drawn)	Pf growth 48h 8.3µM, Pf growth 96h inconclusive
COc1cc(NC(=O)c2cccnc2)ccc1-c1cc2ccccc2oc1=O	none (no result: NS1 function inh)
Cc1cccc(NC(=O)CSc2nc(N)c(NC(=O)c3ccccc3F)c(=O)[nH]2)c1	Pf growth 96h inconclusive
CC(=O)Oc1ccc(C(=O)Nc2ccccc2C(=O)Nc2ccc(C(=O)O)cc2)cc1	none
CC(=O)c1c(CC(=O)O)[nH]n(-c2nc3ccccc3s2)c1=O	none (no result: Pf growth 48h)
Cc1cc(N2CCCC2)ccc1NC(=O)COc1cccc(C(F)(F)F)c1	none
CNC(=O)c1c(NC(=O)c2ccc(S(=O)(=O)N(C)c3ccccc3)cc2)sc2c1CCN(C(C)C)C2	Pf growth 48h 0.586µM, NS1 function inh inconclusive, Pf growth 96h inconclusive
CN(C)C1=NC[C@H](Cc2ccccc2)N1CC1CCCCCC1	Pf growth 48h 12µM, Pf growth 96h inconclusive (no result: NS1 function inh)
COc1ccc(C)cc1NC(=O)CNC(c1ccccc1)c1ccccc1	Pf growth 48h 7.4µM, Pf growth 96h inconclusive
Cn1c(=O)c2c(nc(NCCNC(=O)c3ccco3)n2Cc2ccc(Cl)cc2Cl)n(C)c1=O	Pf growth 48h inconclusive
CC1CCN(c2ccccc2NC(=S)NC(=O)c2ccc(-c3cccc([N+](=O)[O-])c3)o2)CC1	Pf growth 48h inconclusive, Pf growth 96h inconclusive
CCN1/C(=C2\C(=O)N(C)C(=S)N2C)C=Cc2cc(OC)ccc21	Pf growth 48h 14.7µM
Cc1cc(NC(=O)c2ccc3c(c2)C(=O)N(C)C3=O)no1	Pf growth 96h 2.9µM (no result: Pf growth 48h)
CC(C)(C)c1cc(O)ccc1O	Pf growth 48h 6µM, Pf growth 96h 11µM (no result: SARS PLpro yeast)
CC1CCCCN1C(=O)CSc1nnc2c(n1)[nH]c1ccccc12 (stereo not drawn)	Pf growth 48h 1.7µM, Pf growth 96h 12µM
Cc1cc2c(cc1S(=O)(=O)CCC(=O)N(C)C1CCCCC1)OCC(=O)N2	none
O=c1c2ccccc2nc(/C=C/c2ccc([N+](=O)[O-])o2)n1-c1ccc(O)cc1	Pf growth 48h 9.3µM, Pf growth 96h inconclusive (no result: NS1 function inh)
Cc1ccc(CNC(=O)c2ccc(N3CCC4(CC3)CC(c3cccc(Br)c3)=NO4)c(NC(=O)c3ccc(Cl)c([N+](=O)[O-])c3)c2)cc1	none (no result: Pf growth 48h, NS1 function inh, Pf growth 96h)
COc1cc(-c2nc(C(=O)NC3CCCCC3)cc3c2[nH]c2ccccc23)cc(OC)c1OC	Pf growth 48h 6.6µM, NS1 function inh inconclusive, Pf growth 96h inconclusive
Cc1c(C)n(C)c2ccc(C(=O)N3CCN(c4ccccn4)CC3)cc12	Pf growth 48h 10µM
CCC(C)(C)c1ccc(OCCCC[n+]2cccc(C)c2)c(C(C)(C)CC)c1	Pf growth 48h 2.33µM, Pf growth 96h inconclusive (no result: NS1 function inh)
CCc1noc(C)c1C(=O)OCC(=O)N1CCc2ccccc21	none (no result: NS1 function inh)
Cc1ccc(CSc2cc(C)[nH]c(=O)n2)cc1	none
O=C(OCCOc1cccc(Cl)c1)c1cc(S(=O)(=O)N2CCCCC2)ccc1N1CCOCC1	Pf growth 48h inconclusive, Pf growth 96h 13µM (no result: NS1 function inh)
O=C1OC(/C(=C\Nc2ccc(F)cc2F)[N+](=O)[O-])c2ccccc21 (stereo not drawn)	Pf growth 48h inconclusive
CCOc1cc(/C=C(/C#N)c2nc3ccccc3[nH]2)ccc1Oc1ccc([N+](=O)[O-])cn1	Pf growth 48h inconclusive, Pf growth 96h 2.3µM
CCCNC(=O)C1(CC2CC(c3ccccc3)=NO2)CCN(C(=O)C2CCCC2)CC1 (stereo not drawn)	Pf growth 48h 13µM, Pf growth 96h 15µM (no result: NS1 function inh)
Nc1ccccc1Nc1nc2ccccc2[nH]1	NS1 function inh inconclusive, Pf growth 96h 10.4µM
CCC(C)NC(=O)c1cc(-c2ccc3c(c2)OCO3)on1 (stereo not drawn)	none
Cc1cnc(C(=O)OCC(=O)c2c[nH]c3ccccc23)cn1	Pf growth 48h 13µM, Pf growth 96h inconclusive (no result: NS1 function inh)
C=C1SC(Nc2c(C)cccc2C)=NC12CCCCC2	Pf growth 48h inconclusive, Pf growth 96h inconclusive
CCOC(=O)/C=C(C)\C=C\c1c[nH]c2ccccc12	Pf growth 48h 13µM
CCSc1nc(N2CCOCC2)c2ccccc2n1	Pf growth 48h inconclusive
Cc1ccc(OCCCCNC2CCCCC2)c(C)c1	Pf growth 48h inconclusive (no result: NS1 function inh)
Cc1ccc(C(OCC(O)CN2CCCCC2)c2ccccc2)cc1 (stereo not drawn)	Pf growth 48h inconclusive, Pf growth 96h inconclusive
O=C(CCN1C(=O)c2ccccc2S1(=O)=O)NCc1ccccc1	none (no result: NS1 function inh)
CCN(CC)C(=O)COC(=O)c1ccc(O)cc1	none (no result: SARS PLpro yeast)
